Assay outcomes as filed in PubChem BioAssay.
Hits are enriched below; roughly 6.9% of the tested compounds scored in any of these assays.
L3MBTL1 inh: blocks human L3MBTL1; Potency, µM (highest dose often 57.1 µM), without a hit: at the top dose activity, negative = inhibition, hits mostly inhibitors; AlphaScreen L3MBTL1–H3K9me1 peptide binding; actives 0.66% (n = 230,000); AID 485360; also: % is scaled to controls: 0 for no effect and ±100 for the full control effect; nearly all actives have a fitted effect of over 60% in size
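First, the protein-peptide complex forms for 30 min at room temperature (L3MBTL1 50 nM, biotinylated H3K9me1 peptide 75 nM). Next, compounds are pin-transferred and incubated 30 min. Finally, AlphaScreen beads are added and read after 30 min.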
VDR inh: inhibitors of human vitamin D receptor; P11473; VDR-SRC2-3 peptide fluorescence polarization, 2 h; Potency, µM, for inactives: max response, negative = inhibition, actives largely listed as inhibitors; actives 0.93% (n = 400,000); also: % is scaled to controls: 0 for no effect and ±100 for the full control effect
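Fluorescence polarization assay of small-molecule disruption of VDR binding to coregulator peptide SRC2-3. Compounds and controls pin-transferred, then read after 2 h incubation at ambient room temperature.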
JMJD2A Tudor inh: inhibitors of human JMJD2A Tudor domain; actives 4.4% (n = 390,000); O75164; AlphaScreen JMJD2A-Tudor / H3K4me3 peptide binding; Potency, µM (titrated, usually from 114 µM), for inactives: at the top dose activity change, negative = inhibition, usual class: inhibitors; AID 504339; also: % is scaled to controls: 0 for no effect and ±100 for the full control effect; nearly all actives have a fitted effect of over 50% in size
HP1b chromo inh: inhibitors of HP1-beta chromodomain binding to methylated histone tails; P83916; AlphaScreen HP1-beta / biotin-H3K9me3 peptide binding; Potency, µM (doses to about 114 µM), for the others: top-dose activity change, negative = inhibition, usual class: inhibitors; actives 0.56% (n = 390,000); also: nearly all actives have a fitted effect of over 70% in size
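Compound inhibition of the preformed complex between 50 nM HP1-beta and 50 nM biotinylated H3K9me3 peptide was read by AlphaScreen. Buffer was PBS pH 7.4 with 0.01% Tween-20. Incubations ran 30 min at room temperature, with 10 ug/mL donor/acceptor beads.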
BAZ2B inh: BAZ2B (human) inhibition; AlphaScreen BAZ2B-H3K14Ac peptide displacement; actives 4.4% (n = 360,000); Potency, µM (doses to about 114 µM), inactives show at the top dose activity change, negative = inhibition, actives largely listed as inhibitors; also: % is scaled to controls: 0 for no effect and ±100 for the full control effect; nearly all actives have a fitted effect of over 60% in size
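BAZ2B 50 nM plus b-H3(5-23)K14Ac 50 nM, PBS pH 7.4/0.01% Tween-20, 30 min RT; compound added (max 110 uM), 30 min RT; streptavidin donor/Ni-chelate acceptor beads 10 ug/mL final, 20 min dark; AlphaScreen read.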
PLK1 PBD inh: inhibitors of human PLK1 polo-box domain binding; Potency, µM, for the others: max response, negative = inhibition, usual class: inhibitors; AID 720504; Plk1 PBD binding of FITC phosphopeptide, fluorescence polarization; actives 2.8% (n = 360,000); also: series mostly up to about 57 µM; % is scaled to controls: 0 for no effect and ±100 for the full control effect; nearly all actives have a fitted effect of over 65% in size
* marks the source's active call; other numbers are inactive results; u = inconclusive; x = no result given; ! = a repeat was not active; [ ] = remark or other dose. Calls follow the shape of the dose curve; as a rule, active = well fitted curve in the direction sought with a large enough effect; inconclusive = small, poorly fitted or top-dose-only effect, or another doubt; inactive = no such curve, though single readings can be large; an effect the other way counts as inactive or inconclusive. Potency is read from the fitted curve at half-maximal effect.

SMILES	L3MBTL1 inh	VDR inh	JMJD2A Tudor inh	HP1b chromo inh	BAZ2B inh	PLK1 PBD inh
CC1(C)C2CC=C(CN3CCC(O)CC3)C1C2 (configuration not stated)	-10.9%[11.4 µM]	7.9%	3.55µM*	-21.4%	u	2.3%
CN1C(=O)N(C)C(=O)C2(Cc3cc(N)ccc3N3CCN(c4ccccc4F)CC32)C1=O (configuration not stated)	u	x	x	x	50.1µM*	x
COCCCNC(=O)c1c(NC(=O)c2ccco2)n(Cc2ccccc2)c2nc3ccccc3nc12	x	44.7µM*	u	u	1.1%	u
C#CCN1CC(=O)N(COC(=O)[C@@H]2[C@@H](C=C(C)C)C2(C)C)C1=O	x	-13.3%	x	x	x	x
O=C1NC(=O)C(=Cc2cn(CCOc3ccc4c(c3)OCO4)c3ccccc23)C(=O)N1	x	3.1%	-24.4%	38.3%	-7.9%	-0.2%
COc1cc(OC)c(OC)cc1CNCCc1ccc2c(c1)OCO2	-0.3%	1.3%	31.6µM*	-25.3%	u	-7.8%
C=C(C)C(=O)Nc1cccc(C2=NOC3(C2)C[C@H](C(N)=O)N(C(=O)/C=C/C)C3)c1 (some centres not stated)	x	4.7%	8.91µM*	8.91µM*	7.08µM*	-23.0%
CCCN1CCCC2Cc3nc(N)ncc3CC21 (configuration not stated)	x	-0.5%	x	x	x	x
O=C(N/N=C/c1c(O)n(-c2ccccc2)c(=S)[nH]c1=O)c1ccccc1	x	9.2%	44.7µM*	32.5%	44.7µM*	1.0%
CCCCCCCCCCCCC/C=C/[C@@H](O)[C@@H](N)COP(=O)([O-])OCC[N+](C)(C)C	x	3.2%	x	x	x	x
O=C(N/N=C/c1c(O)n(Cc2ccccc2)c(=O)[nH]c1=O)c1ccncc1	x	-4.7%	u	18.2%	50.1µM*	-4.4%
Cn1cc(C(=O)OCC(=O)Nc2ccccc2)c2ccccc21	3.0%	5.5%	-15.0%	12.7%	9.9%	-3.1%
CCN1C(=O)c2ccccc2Sc2ccc(NC(=O)c3ccc(C)c(F)c3)cc21	x	20.0%	u	25.0%[57 µM]	0.7%	x
Cn1c(=O)c2c(nc(N/N=C/c3c(O)n(C4CCCCC4)c(=S)[nH]c3=O)n2C)n(C)c1=O	-25.9%	u	79.4µM*	u	50.1µM*	u
COc1ccccc1CCNCc1ccc(OC)c(OC)c1OC	10.8%	-4.8%	20µM*	-34.6%	39.8µM*	-6.2%
COc1ccc(O)c(CN2CCCC(C(=O)c3ccccc3SC)C2)c1 (configuration not stated)	-13.0%	-22.2%	56.2µM*	u	50.1µM*	-7.7%
CCCCCCCCCCCCCCC[C@@H](O)[C@@H](N)COP(=O)(O)O	x	-4.1%	x	x	x	x
CCN(CCO)c1ccc(N=Cc2c(O)n(C)c(=S)[nH]c2=O)cc1	x	-9.1%	u	14.4%	56.2µM*	19.6%
CC(Cc1ccccc1)NCC(=O)Nc1cc(N(C)C)nc2ccccc12 (configuration not stated)	x	-0.3%	1.12µM*	u	35.5µM*	-1.4%
CC(=O)O[C@H]1[C@H]2[C@@H](OC(=O)Cc3ccccc3)[C@@H](C)C[C@]2(OC(C)=O)C(=O)/C(C)=C/[C@@H]2[C@H](CC[C@@]13CO3)C2(C)C	x	6.1%	x	x	x	x
C[C@@H](NC(=O)[C@@H](N)Cc1ccc(O)cc1)C(=O)NCC(=O)N(C)[C@@H](Cc1ccccc1)C(=O)NCCO	x	13.0%	x	x	x	x
O=C(Nc1ccccc1)N1CCC2(CC1)OCCO2	7.1%	-4.7%	-4.4%	28.5%	-2.1%	-14.3%
Cc1ccc2c(c1)C(=O)CC1(CCC(C(C)(C)C)CC1)O2 (configuration not stated)	x	-3.3%	14.1%	69.0%	42.3%	-3.0%
CC(C)(C#N)O[C@H]1OC(CO)C(O)C(O)C1O (some centres not stated)	x	4.1%	x	x	x	x
Cc1ccccc1N1CCN(S(=O)(=O)c2nnc(NC(=O)c3ccc(Cl)cc3)s2)CC1	x	-13.3%	u	-16.0%	u	x
SMILES	L3MBTL1 inh	VDR inh	JMJD2A Tudor inh	HP1b chromo inh	BAZ2B inh	PLK1 PBD inh
CCOC(=O)/C=C(C)/C=C/CC(C)CCCC(C)C (configuration not stated)	x	-0.3%	x	x	x	x
CCN(c1ccc(C)cc1C)S(=O)(=O)c1nnc(NC(=O)c2ccco2)s1	x	12.2%	-28.6%	21.3%	-13.5%	26.7µM*
CC(N)Cc1cn(Cc2ccccc2)c2ccccc12 (configuration not stated)	-1.2%	-16.0%	79.4µM*	-21.6%	-29.9%	-13.6%
CCOC(=O)c1c(N)n(CCCOC(=O)c2ccco2)c2nc3ccccc3nc12	x	-8.8%	-7.5%[11.4 µM]	61.4%	1.9%	-15.3%
Cc1ccc(NC(=O)Nc2ccc3nc(N4CCN(C)CC4)cc(C)c3c2)cc1F	x	15.7%	-13.9%	40.9%	3.3%[57.1 µM]	x
COc1ccc(CCNCc2cccn2C)cc1OC	x	-1.8%	-22.9%	5.9%	u	-2.3%
Cn1c(O)c(/C=N/NC(=O)c2ccncc2)c(=O)[nH]c1=S	8.1%	-27.9%	79.4µM*	55.9%	17.8%	4.2%
O=C(N/N=C/c1c(O)n(CCC2=CCCCC2)c(=S)[nH]c1=O)c1ccccc1	6.1%	u	u	17.0%	-4.6%	u
Cc1cc(N2CCOCC2)ccc1/C=C1\C(=O)NC(=O)N(c2ccccc2)C1=O	0.1%	u	-1.4%	49.2%	u	11.9µM*
CCN1C(=O)N(CC)C(=O)C2(Cc3ccccc3N3CCN(c4ccccc4)CC32)C1=O (configuration not stated)	-12.1%	-13.4%	-22.3%	42.0%	u	-14.9%
COc1ccc(CNCCc2c[nH]c3ccccc23)c(OC)c1OC	-6.6%	7.3%	-27.4%	18.3%	-37.0%	7.0%
C[C@]12CC[C@H]3[C@@H](CCC4=CC(=O)CC[C@@H]43)[C@@H]1CC[C@@H]2O	0.7%	-17.3%	-6.2%	53.7%	x	-15.2%
O=C1NC(=O)N(c2ccc3c(c2)OCO3)C(=O)/C1=C/c1ccsc1	-1.1%	u	-5.5%	35.8%	-5.6%	7.52µM*
CC(=O)Nc1ccc(Nc2c(CCC(C)C)c(C)c(C#N)c3nc4ccccc4n23)cc1	x	3.7%	-13.8%	39.6%	0.0%	x
N=C(N)c1ccc(CS(=O)(=O)F)cc1	x	-1.5%	x	x	x	x
O=C(O)/C=C/CO	x	4.1%	x	x	x	x
Cc1ccc2c(c1)C1(CCN(CCc3nc(-c4ccccc4)oc3C)CC1)OC(=O)N2	x	9.8%	x	x	x	x
CC[C@@H](CO)NC(=O)[C@@H]1C=C2c3cccc4c3c(cn4C)C[C@H]2N(C)C1	-14.2%	28.2µM*!	-22.8%	21.9%	u	-12.2%
CC(C)c1ccc(C(c2c(O)c3ccccc3oc2=O)c2c(O)c3ccccc3oc2=O)cc1	x	x	x	x	x	21.2µM*
CCCCC[C@@H](/C=C/C=C\CCCCCCCCCC(=O)O)OO	x	-12.5%	x	x	x	x
